Source: PubChem BioAssay AID1159580 (chemical genetic matrix, 2015)
Screen size: about 5,500 compounds; about 2,000 (36%) were called active. Roughly 18% stayed inconclusive and do not appear here. Rule as the data show it: active = normalized growth mostly below about 0.91 (no sharp cut-off); inconclusive = no clear call, values can overlap the other calls; inactive = mostly above about 0.92. The list shows a part of the results.

Test: chemical genetic growth profiling, strain panel (AID 1159580);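 also: tested at 20 µM; growth read once vehicle control cultures reached saturation at 30 °C; 1 = growth at the plate median or of vehicle wells; lower values mean less growth of the strain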
Conditions: growth OD

Measured: normalized growth

CC(Oc1ccccc1)C(=O)N[C@@H]1C(=O)N2[C@@H]1SC(C)(C)[C@@H]2C(=O)O (some centres not stated)
inactive: S. cerevisiae deletion strains, locus YJR075W, strain HOC1, stronger effect = lower value 1.01 | S. cerevisiae deletion strains, locus YKL009W, strain mrt4, stronger effect = lower value 0.995 | S. cerevisiae deletion strains, locus YKL068W, stronger effect = lower value 1.01 | S. cerevisiae deletion strains, locus YKL085W, strain MDH1 (second series), stronger effect = lower value 1 | S. cerevisiae deletion strains, locus YKL085W, strain MDH1, stronger effect = lower value 1 | S. cerevisiae deletion strains, locus YKL160W, strain elf1, stronger effect = lower value 0.985 | S. cerevisiae deletion strains, locus YKL190W, strain CNB1, stronger effect = lower value 1.01 | S. cerevisiae deletion strains, locus YKR001C, strain vps1, stronger effect = lower value 1.02 | S. cerevisiae deletion strains, locus YKR026C, strain gcn3, stronger effect = lower value 0.993 | S. cerevisiae deletion strains, locus YKR091W, strain srl3, stronger effect = lower value 0.993 | S. cerevisiae deletion strains, locus YLL001W, strain dnm1, stronger effect = lower value 0.983 | S. cerevisiae deletion strains, locus YLL026W, stronger effect = lower value 0.998 | S. cerevisiae deletion strains, locus YLL041C, strain sdh2, stronger effect = lower value 0.992 | S. cerevisiae deletion strains, locus YLR027C, strain aat2, stronger effect = lower value 1 | S. cerevisiae deletion strains, locus YLR039C, strain RIC1, stronger effect = lower value 1.02 | S. cerevisiae deletion strains, locus YLR058C, strain SHM2, stronger effect = lower value 1.01 | S. cerevisiae deletion strains, locus YLR102C, strain apc9, stronger effect = lower value 1.02 | S. cerevisiae deletion strains, locus YLR113W, strain HOG1, stronger effect = lower value 1.01 | S. cerevisiae deletion strains, locus YLR221C, strain rsa3, stronger effect = lower value 0.981 | S. cerevisiae deletion strains, locus YLR258W, strain gsy2, stronger effect = lower value 0.986 | S. cerevisiae deletion strains, locus YLR262C, strain YPT6 (second series), stronger effect = lower value 1.01 | S. cerevisiae deletion strains, locus YLR262C, strain YPT6, stronger effect = lower value 1.04 | S. cerevisiae deletion strains, locus YLR268W, strain sec22, stronger effect = lower value 1.03 | S. cerevisiae deletion strains, locus YLR320W, strain mms22, stronger effect = lower value 0.984 | S. cerevisiae deletion strains, locus YLR330W, strain CHS5, stronger effect = lower value 1.01 | S. cerevisiae deletion strains, locus YLR342W, strain FKS1 (second series), stronger effect = lower value 1 | S. cerevisiae deletion strains, locus YLR342W, strain FKS1, stronger effect = lower value 1 | S. cerevisiae deletion strains, locus YLR357W, strain rsc2, stronger effect = lower value 0.978 | S. cerevisiae deletion strains, locus YLR370C, strain arc18, stronger effect = lower value 0.992 | S. cerevisiae deletion strains, locus YLR371W, strain rom2, stronger effect = lower value 1.02 | S. cerevisiae deletion strains, locus YLR384C, strain iki3, stronger effect = lower value 0.992 | S. cerevisiae deletion strains, locus YLR418C, strain cdc73, stronger effect = lower value 1.04 | S. cerevisiae deletion strains, locus YML016C, strain PPZ1, stronger effect = lower value 1.02 | S. cerevisiae deletion strains, locus YML032C, strain rad52, stronger effect = lower value 1.02 | S. cerevisiae deletion strains, locus YML120C, strain ndi1, stronger effect = lower value 0.985 | S. cerevisiae deletion strains, locus YML124C, strain tub3, stronger effect = lower value 1.02 | S. cerevisiae deletion strains, locus YMR058W, strain fet3, stronger effect = lower value 1 | S. cerevisiae deletion strains, locus YMR078C, strain ctf18, stronger effect = lower value 1.03 | S. cerevisiae deletion strains, locus YMR125W, strain sto1, stronger effect = lower value 0.992 | S. cerevisiae deletion strains, locus YMR129W, stronger effect = lower value 0.99 | S. cerevisiae deletion strains, locus YMR205C, strain PFK2, stronger effect = lower value 0.995 | S. cerevisiae deletion strains, locus YMR223W, strain ubp8, stronger effect = lower value 1.01 | S. cerevisiae deletion strains, locus YMR231W, strain pep5, stronger effect = lower value 1 | S. cerevisiae deletion strains, locus YMR263W, strain SAP30, stronger effect = lower value 1.01 | S. cerevisiae deletion strains, locus YMR307W, strain GAS1, stronger effect = lower value 1.02 | S. cerevisiae deletion strains, locus YNL067W, strain RPL9B, stronger effect = lower value 1.01 | S. cerevisiae deletion strains, locus YNL071W, strain lat1, stronger effect = lower value 0.996 | S. cerevisiae deletion strains, locus YNL128W, strain TEP1, stronger effect = lower value 1.02 | S. cerevisiae deletion strains, locus YNL153C, strain GIM3, stronger effect = lower value 1.01 | S. cerevisiae deletion strains, locus YNL183C, strain NPR1, stronger effect = lower value 0.972 | S. cerevisiae deletion strains, locus YNL209W, strain ssb2, stronger effect = lower value 0.996 | S. cerevisiae deletion strains, locus YNL233W, strain BNI4, stronger effect = lower value 1.02 | S. cerevisiae deletion strains, locus YNL248C, strain rpa49, stronger effect = lower value 0.991 | S. cerevisiae deletion strains, locus YNL250W, strain rad50, stronger effect = lower value 1.03 | S. cerevisiae deletion strains, locus YNL271C, strain bni1, stronger effect = lower value 1.02 | S. cerevisiae deletion strains, locus YNL298W, strain CLA4, stronger effect = lower value 1.03 | S. cerevisiae deletion strains, locus YNL307C, strain MCK1, stronger effect = lower value 1.03 | S. cerevisiae deletion strains, locus YNL322C, strain KRE1 (second series), stronger effect = lower value 1.01 | S. cerevisiae deletion strains, locus YNL322C, strain KRE1, stronger effect = lower value 1.01 | S. cerevisiae deletion strains, locus YNR049C, strain mso1, stronger effect = lower value 0.992 | S. cerevisiae deletion strains, locus YNR052C, strain pop2, stronger effect = lower value 1.02 | S. cerevisiae deletion strains, locus YOL006C, strain TOP1, stronger effect = lower value 1.05 | S. cerevisiae deletion strains, locus YOL012C, strain htz1 1.34 | S. cerevisiae deletion strains, locus YOL147C, strain pex11, stronger effect = lower value 1.02 | S. cerevisiae deletion strains, locus YOR001W, strain rrp6, stronger effect = lower value 1 | S. cerevisiae deletion strains, locus YOR061W, strain CKA2, stronger effect = lower value 1.02 | S. cerevisiae deletion strains, locus YOR069W, strain VPS5, stronger effect = lower value 1.01 | S. cerevisiae deletion strains, locus YOR070C, strain gyp1, stronger effect = lower value 0.992 | S. cerevisiae deletion strains, locus YOR080W, strain dia2, stronger effect = lower value 0.988 | S. cerevisiae deletion strains, locus YOR083W, strain WHI5, stronger effect = lower value 0.984 | S. cerevisiae deletion strains, locus YOR106W, strain vam3, stronger effect = lower value 0.979 | S. cerevisiae deletion strains, locus YOR136W, strain idh2, stronger effect = lower value 1.02 | S. cerevisiae deletion strains, locus YOR144C, strain elg1, stronger effect = lower value 1.03 | S. cerevisiae deletion strains, locus YOR184W, strain ser1, stronger effect = lower value 1.02 | S. cerevisiae deletion strains, locus YOR231W, strain MKK1, stronger effect = lower value 1.02 | S. cerevisiae deletion strains, locus YOR265W, strain rbl2, stronger effect = lower value 0.991 | S. cerevisiae deletion strains, locus YOR270C, strain vph1, stronger effect = lower value 1.04 | S. cerevisiae deletion strains, locus YOR290C, strain snf2, stronger effect = lower value 1.03 | S. cerevisiae deletion strains, locus YOR316C, strain cot1, stronger effect = lower value 1.02 | S. cerevisiae deletion strains, locus YPL051W, strain arl3, stronger effect = lower value 1.01 | S. cerevisiae deletion strains, locus YPL055C, strain LGE1, stronger effect = lower value 1.02 | S. cerevisiae deletion strains, locus YPL078C, strain atp4, stronger effect = lower value 0.994 | S. cerevisiae deletion strains, locus YPL106C, strain sse1, stronger effect = lower value 0.968 | S. cerevisiae deletion strains, locus YPL240C, strain hsp82, stronger effect = lower value 0.994 | S. cerevisiae deletion strains, locus YPL241C, strain CIN2, stronger effect = lower value 1.01 | S. cerevisiae deletion strains, locus YPL256C, strain CLN2, stronger effect = lower value 1.03 | S. cerevisiae deletion strains, locus YPR119W, strain clb2, stronger effect = lower value 1.02 | S. cerevisiae deletion strains, locus YPR141C, strain kar3, stronger effect = lower value 1.02 | S. cerevisiae deletion strains, locus YPR163C, strain tif3, stronger effect = lower value 1.04 | S. cerevisiae deletion strains, locus YPR167C, strain met16, stronger effect = lower value 1.02 | S. cerevisiae deletion strains, strain wtn01, stronger effect = lower value 1.02 | S. cerevisiae strains, strain wild type, stronger effect = lower value 1.02
